40 compounds from PubChem BioAssay (Tox21) can be followed below.

Inconclusive results are not listed. Where a call stands in place of a potency, no number is given. Activity calls are given as the source filed them. Calls come from the whole dose curve; as a rule, active = well fitted activation curve with a large enough effect in the repeat runs; inconclusive = weak or mixed curves; inactive = no such curve, though single readings can be large or run the other way.
Potency is the fitted concentration of half-maximal effect.

The assay in a line: qHTS assay to identify small molecule agonists of the estrogen related receptor (ERR) signaling pathway (AID 1224820). The settings on record: ERR reporter cell line, luciferase agonist mode; series mostly up to 46.1 µM. The source says: National Center for Advancing Translational Sciences [NCATS]
NIH Chemical Genomics Center [NCGC]
U.S. Environmental Protection Agency [EPA]
National Institutes of Environmental Health Sciences [NIEHS]
National Toxicology Program [NTP]
Estrogen related receptors (ERRs), the first orphan nuclear receptors discovered, play an important role in the control of cellular energy metabolism. ERRs are required for high-energy production in response to the environmental challenges. ERR-alpha was also identified as an adverse marker for breast cancer progression; ERR-alpha-positive tumors have a poor prognosis. To screen and to identify environmental compounds that perturb the ERR signaling pathways could provide valuable information for potential therapeutic or preventive measures in the treatment of metabolic disease. For identifying ERR agonists, ERR cell line (provided by NTP) has been used to screen LOPAC library.
The ERR cells were dispensed at 2,000 cells/5 ul/well in 1536-well white plates using a Multidrop dispenser. After the assay plates were incubated at a 37 C/5% CO2 incubator for 6 hours, 23 nL of compounds dissolved in DMSO, positive and negative controls or DMSO only was transferred to the assay plate by a pin tool. The plates were incubated at 37 C for 18 hours. 4 ul/well of One-Glo reagent was added into the assay plates using a Flying Reagent Dispenser. After 30 min incubation at room temperature, the luminescence intensity in the plates was measured using a ViewLux plate reader.
For orientation: qHTS replaces the single test concentration by a dilution series.
For `COc1cc2c(CCNC(C)=O)c[nH]c2cc1Cl`, the Potency result is “inactive”.

Consider `[Li+]`, for which the Potency result is “inactive”.

Consider `CC[C@H]1OC(=O)[C@H](C)[C@@H](O[C@H]2C[C@@](C)(OC)[C@@H](O)[C@H](C)O2)[C@H](C)[C@@H](O[C@@H]2O[C@H](C)C[C@H](NC)[C@H]2O)[C@](C)(O)C[C@@H](C)CN(C)[C@H](C)[C@@H](O)[C@]1(C)O`, for which the Potency entry was “inactive”.

With `NCCCNCCCCNCCCN`, the Potency result is “inactive”.

For the compound `Cc1cc(NC2CCCCC2)nc(-n2nc(C)cc2C)n1`, the Potency entry is “inactive”.

Turning to `Cn1c(=O)c2[nH]c(-c3ccc(S(=O)(=O)O)cc3)nc2n(C)c1=O`, the Potency entry was “inactive”.

In the case of `N[C@H](C(=O)O)c1cc(O)cc(O)c1`, the Potency entry is “inactive”.

Regarding `S=C(S)N1CCCC1`, the Potency result is “inactive”.

For the compound `CCCCCCCCCCCCCCCCCC(=O)OC(CC(=O)O)C[N+](C)(C)C` (stereo not given), the Potency result was “inactive”.

Regarding `NCCCC(=O)O`, the Potency result is “inactive”.

As for `CC(=O)O[C@H]1C[C@@H]2CC[C@@H]3[C@H](CC[C@@]4(C)[C@H]3C[C@H]([N+]3(C)CCCCC3)[C@@H]4OC(C)=O)[C@@]2(C)C[C@@H]1[N+]1(C)CCCCC1`, the Potency entry was “inactive”.

`CNc1ncnc2c1ncn2[C@H]1C[C@H](OP(=O)(O)O)[C@@H](COP(=O)(O)O)O1`: the Potency entry is “inactive”.

On to `N=C(N)c1ccc(N)cc1`, for which the Potency result is “inactive”.

On to `O=c1[nH]c2ccccc2c2ccccc12`, for which the Potency entry was “inactive”.

As for `CCNc1nc2c(ncn2[C@H]2C[C@H](O)[C@@H](CO)O2)c(=O)[nH]1`, the Potency result was “inactive”.

As to `N=C(N)c1ccc(OCCCCCOc2ccc(C(=N)N)cc2)cc1` (tested in a mixture with another compound), the Potency result is “inactive”.

Turning to `O=C(O)C1CCCN(CCC=C(c2ccccc2)c2ccccc2)C1` (stereo not given), the Potency result is “inactive”.

As for `COC(=O)C(N)Cc1ccc(Cl)cc1` (stereo not given), the Potency result is “inactive”.

With `CC1(C)CCC(NC(=O)[C@@H](N)CCC(=O)O)CC1`, the Potency entry is “inactive”.

With `O=C(O)C1CCCNC1` (stereo not given), the Potency result was “inactive”.

Regarding `CC(C)[C@@H]1CC[C@@H](C)C[C@@H]1P(=O)(c1ccccc1)c1ccccc1`, the Potency entry is “inactive”.

For `CN1CCc2ccccc2Cc2[nH]c3ccccc3c2CC1`, the Potency result is “inactive”.

For the compound `Oc1ccc(Cn2cc[nH]c2=S)cc1`, the Potency entry is “inactive”.

On to `N[C@H](C(=O)O)[C@H]1C[C@@H]1C(=O)O`, for which the Potency result was “inactive”.

Take `CC(C)NC[C@@H](O)c1ccc(O)c(O)c1`: the Potency entry was “inactive”.

Regarding `Fc1ccc2[nH]c(CN3CCN(c4ccccn4)CC3)cc2c1`, the Potency result was “inactive”.

For `COc1cc(OC)cc(-c2cc3cnc(N)nc3nc2NC(=O)NC(C)(C)C)c1`, the Potency result is “inactive”.

Consider `NC(N)=NC(N)=Nc1ccccc1`, for which the Potency result is “inactive”.

`CN(CCCOc1ccc(Cc2ccccc2)cc1)CCC(=O)O`: the Potency result is “inactive”.

For `CSc1nc(N)c2ncn([C@@H]3O[C@H](COP(=O)(O)OP(=O)(O)O)C(O)[C@H]3O)c2n1` (stereo not given in full), the Potency entry is “inactive”.

Turning to `CC[N+](CC)(CC)CC(=O)Nc1c(C)cccc1C`, the Potency entry is “inactive”.

As for `N[C@@H](Cn1ccc(=O)c(O)c1)C(=O)O`, the Potency result was “inactive”.

Consider `CCN(CC)CCCCCCCCOC(=O)c1cc(OC)c(OC)c(OC)c1`, for which the Potency entry is “inactive”.

As for `O=S(=O)(c1cccc2c(Cl)cccc12)N1CCCNCC1`, the Potency entry is “inactive”.

With `NS(=O)(=O)c1ccc(-n2nc(C(F)(F)F)cc2-c2ccc(Cl)cc2)cc1`, the Potency entry is “inactive”.

As for `O=Nc1c(-c2c(O)[nH]c3ccccc23)[nH]c2ccccc12`, the Potency was 2.87 µM (active).

For the compound `O=C(CCc1ccncc1)NNC(=O)N1Cc2ccccc2Oc2ccc(Cl)cc21`, the Potency result was “inactive”.

Consider `Cc1cccc(C2CN(C)CCc3c2cc(O)c(O)c3Cl)c1` (stereo not given), for which the Potency result is “inactive”.

`CN1[C@@H](CC(=O)c2ccccc2)CCC[C@H]1C[C@H](O)c1ccccc1`: the Potency result was “inactive”.

Take `C[C@]12C=CC(=O)C=C1CC[C@@H]1C2=CC[C@]2(C)[C@@H](C(=O)CN3CCN(c4cc(N5CCCC5)nc(N5CCCC5)n4)CC3)CC[C@@H]12`: the Potency result is “inactive”.
